# PubChem BioAssay AID686979 (National Center for Advancing Translational Sciences (NCATS), 2013)
# Screen size: about 420,000 compounds; about 50,000 (12%) were called active. About 26% were inconclusive and are not listed. This excerpt belongs to a sample that is enriched for actives. Unmarked numbers belong to inactive results. Calls come from the whole dose curve; as a rule, active = well fitted inhibition curve with a large enough effect; inconclusive = small, poorly fitted or top-dose-only effect; inactive = flat fitted curve, though single readings scatter.
# Assay: qHTS for Inhibitors of human tyrosyl-DNA phosphodiesterase 1 (TDP1): qHTS in cells in presence of CPT; note: nearly all actives have a fitted effect of over 55% in size
# Settings: chicken DT40 Tdp1-/-;hTDP1 cells + 20 nM CPT, ATP luminescence, 48 h; series mostly up to 46.2 µM; activity change, negative = growth inhibition: at the top concentration
# How it was run: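 Chicken DT40 Tdp1-/- cells stably complemented with human TDP1 were seeded at 400 cells/well in medium containing 20 nM camptothecin, exposed to pin-transferred compounds, and grown at 37 °C for at least 48 hr. Viability was read as ATP luminescence.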
# % is set by controls: 0 for no effect and ±100 for the full control effect; potency is the fitted concentration of half-maximal effect.
SMILES,"activity change, negative = growth inhibition",Potency
Cc1ccc(OCC(=O)Nc2ccc3oc(=O)ccc3c2)cc1C,-0.987%,–
Cc1cccc(OCC(O)CN2CCN(S(=O)(=O)c3ccc(C)cc3C)CC2)c1 (configuration not stated),-21.3%,–
Cc1nn(CCOc2ccc(Br)cc2)c(C)c1[N+](=O)[O-],6.55%,–
O=C(COc1ccc(NC(=O)c2ccccc2[N+](=O)[O-])cc1)c1ccc(F)cc1,-2.89%,–
O=C(Nc1cccc(Br)c1)C1CC(=O)N(C2CCCC2)C1 (configuration not stated),0.73%,–
N#Cc1c(NC(=O)C2CC(Cl)=CCC2C(=O)O)sc2c1CCCCC2 (configuration not stated),20.2%,–
Cc1ccc2c(c1)N(CC(=O)N1CCCC(C)C1)C(=O)CO2 (configuration not stated),2.29%,–
CCOc1cc(/C=N/NC(=O)CN2CCCCC2)ccc1O,17.3%,–
CC(Oc1cccc(Cl)c1)C(=O)NC1CC(C)(C)NC(C)(C)C1 (configuration not stated),3.12%,–
CCn1cc(C(=O)N2CC(C)CC(C)C2)c(=O)c2cc(S(=O)(=O)N3CCCC3)ccc21 (configuration not stated),-9.06%,–
O=C(Nc1ccc(OCCO)cc1)c1csc([C@H]2C[C@H](O)[C@@H](CO)O2)n1,-18%,–
CCN(C(=O)CSc1ncnc2c1cnn2-c1ccccc1)C1CCS(=O)(=O)C1 (configuration not stated),-4.58%,–
CSCCC(=O)N1CCCC(CNC(=O)c2ccccc2Cl)C1 (configuration not stated),-2.68%,–
COCCNc1nc(N)c([N+](=O)[O-])c(N2CCCCCC2)n1,11.3%,–
CCCOc1cc(C)c(S(=O)(=O)n2nnc3ccccc32)cc1C,2.86%,–
Cc1ccccc1S(=O)(=O)N1[C@@H](c2cccc(Cl)c2)C(C(=O)O)=CC[C@H]1c1ccc(Cl)cc1,-0.808%,–
CC(=O)Nc1ccc(NC(=S)NC(=O)/C=C/c2ccccc2)cc1,21.7%,–
O=C(O)c1cnn2c(C(F)(F)F)cc(-c3ccccc3)nc12,-7.77%,–
COc1ccc(COC(=O)NC(C(=O)O)c2ccccc2)cc1 (configuration not stated),-17%,–
O=C(CSc1nc2c(c(=O)[nH]1)CN(Cc1ccc(F)cc1)CC2)Nc1ccccc1Cl,0.223%,–
CC1CCN(C(=O)C2CCN(S(=O)(=O)N3CCC4(CC3)OCCO4)CC2)CC1,9.32%,–
CCCn1c(C)cc(/C=C(\C#N)C(=O)OCC(=O)N(C)c2c(N)n(Cc3ccccc3)c(=O)[nH]c2=O)c1C,-14%,–

SMILES,"activity change, negative = growth inhibition",Potency
O=C(CN1CCCCC1)NC(=O)Nc1ccccc1F,-11.1%,–
O=C(CCc1ccc(S(=O)(=O)N2CCOCC2)cc1)OCC(=O)c1ccc(Br)cc1,9.72%,–
Cc1n[nH]c(=O)c2c(NC(=O)CSc3cc(Cl)ccc3Cl)oc(C)c12,4.94%,–
COc1ccc(CCC(=O)c2ccc(OC)cc2)cc1,3.92%,–
CC1(C(=O)O)CCN1C(=O)/C=C/c1ccccc1 (configuration not stated),-1.88%,–
N#Cc1ccccc1NC(=O)c1cccc(COc2ccc(Cl)cc2Cl)c1,-5.45%,–
COc1ccc(Cl)cc1C(=O)OCC(=O)NCc1cccs1,-0.547%,–
COc1c(Br)cc2c(C)c(C(=O)N3CCOCC3)oc2c1Br,–,20.6 µM (active)
CC1(C(=O)NS(=O)(=O)c2ccc3ccccc3c2)CCN1C(=O)C1(c2ccc(Cl)cc2)CCC1 (configuration not stated),-24.2%,–
Cc1cnc(NC(=O)Cn2cnc3c2c(=O)n(C)c(=O)n3C)s1,7.56%,–
CCCc1[nH]nc2c1C(C1CC=CCC1)C(C#N)=C(N)O2 (configuration not stated),–,16.4 µM (active)
CC(C)CNS(=O)(=O)c1ccc(CCC(=O)NCc2ccc(Cl)cc2)cc1,-12%,–
CCOc1ccc(C(=O)Nc2ccc(S(=O)(=O)Nc3cc(C)on3)cc2)cc1,-18.4%,–
O=C(Nc1ccc2oc(-c3ccc(O)c(Br)c3)nc2c1)c1cc2ccccc2o1,-2.63%,–
CCOC(=O)C1CCN(C(=O)COC(=O)C2CCN(S(=O)(=O)c3ccc4c(c3)OCCO4)CC2)CC1,7.75%,–
COc1ccc(C2CC(=O)Nc3c2c(=O)nc2c(C)cccn32)cc1OC (configuration not stated),-19.8%,–
CC(C)[C@@H]1COC(c2cccc(C3=N[C@H](C(C)C)CO3)c2)=N1,–,20.6 µM (active)
O=C1NC[C@H](CCCCN2C[C@H](Cc3ccccc3)N(Cc3ccccc3)C(=O)C2=O)N(CCc2ccc(O)cc2)C1=O,7.35%,–
Cc1ccc(OCC(=O)Nc2ccc(S(=O)(=O)Nc3ccccn3)cc2)cc1,-5.79%,–
COc1ccc(S(=O)(=O)N2CCOCC2)cc1NC(=O)CSc1ncnc2ccccc12,0.923%,–
Cc1ccc(C(=O)OCC(=O)N2CCCCCC2)cc1S(=O)(=O)N1CCOCC1,-5.9%,–
Cc1ccccc1N(C(=O)CNC(=O)c1cccs1)C(C(=O)NC1CCCC1)c1ccncc1 (configuration not stated),0.575%,–

SMILES,"activity change, negative = growth inhibition",Potency
Cc1nc2ccccc2c(=O)n1-c1ccc(NS(=O)(=O)c2ccc(F)cc2F)cc1,-12.3%,–
Cc1cccnc1NC(=O)c1cccc(S(=O)(=O)N2CCN(c3ccc(F)cc3)CC2)c1,–,18.4 µM (active)
C=CC[C@@H](CC(=O)N[C@H](CO)Cc1ccccc1)C(=O)N[C@H](C)COC(=O)[C@@H](CC=C)Cc1ccc(F)cc1,–,20.6 µM (active)
CC(=O)Nc1cc(C(=O)NCc2ccc(F)cc2Cl)ccc1Sc1ccc(Cl)cc1,–,20.6 µM (active)
Cc1csc(SCC(=O)Nc2ccc(C)c(S(=O)(=O)N(C)C)c2)n1,-44.9%,–
Cc1ccc(Nc2nnc(SC(C)C(=O)NC3CC3)s2)cc1 (configuration not stated),-20.3%,–
Cc1ccc(N(NC(=O)C(C)(C)O)C(=O)c2ccccc2)cc1C,-9.93%,–
CCCCn1c(N)c(N(CCOC)C(=O)c2cccc(S(=O)(=O)N3CCCCC3)c2)c(=O)[nH]c1=O,-2.83%,–
COc1cccc(N(CC(=O)NC2CCCC2)C(=O)CCCC(=O)Nc2ccccn2)c1,-0.665%,–
COc1ccc(NC(=O)CC2C(=O)OCC3CCCCN32)cc1Cl (configuration not stated),3.07%,–
O=S(=O)(c1cc(Cl)ccc1Cl)N1CCN(Cc2ccco2)CC1,-18.5%,–
COc1ccc(CCNC(=O)COC(=O)Cc2cccc(F)c2)cc1,1.26%,–
COc1cc(C(=O)NCC2(c3ccccc3)CCCC2)ccc1OC(C)C,–,20.6 µM (active)
CSCC[C@H](NC(=O)OC(C)(C)C)C(=O)N/N=C/c1cc2ccc(C)cc2nc1Cl,-28.8%,–
O=C(O)C1CCN(C(=O)OCc2ccccc2)CC1,2.35%,–
O=C(Cc1ccccc1)Nc1cccc(NC(=O)c2ccccc2)c1,-4.48%,–
O=C(N/N=C/c1ccc([N+](=O)[O-])cc1)C(=O)N1CCCC1,-9.59%,–
O=C(CCc1ccccc1)NNc1ccc(F)cc1,-27.2%,–
O=c1c2ccccc2nc2n1C(CSc1ccc(F)cc1)CN2 (configuration not stated),3.24%,–
CCOc1cccc2cc(-c3cn4c(n3)sc3cc(C)ccc34)c(=O)oc12,-17.8%,–
Nc1nc(SCC(=O)NN(c2ccccc2)c2ccccc2)n[nH]1,-13.5%,–
COc1ccc2c(c1)O/C(=C\c1ccccc1O)C2=O,0.283%,–

SMILES,"activity change, negative = growth inhibition",Potency
OCCC1CN(Cc2ccc3nsnc3c2)CCN1C1CCCC1 (configuration not stated),1.15%,–
COc1ccc(S(=O)(=O)NC(C)C)cc1C(=O)NC1CCCCC1,7.46%,–
COc1cccc(NC(=O)C/C(C)=N/NC(=O)C2CCCCC2)c1,-21.1%,–
CSc1ccc(NC(=O)/C=C/C(=O)O)cc1,13.8%,–
CCOc1ccc(OCC)c(-c2c(=O)n(OCc3ccc(Cl)cc3)c3ccccc3[n+]2[O-])c1,–,7.31 µM (active)
O=C(Nc1cccc(Cl)c1)Nc1ccccc1NS(=O)(=O)c1cccs1,-15.7%,–
CCC1CN(S(=O)(=O)c2cc(-c3cc(C)no3)ccc2C)c2cc(C)ccc2O1 (configuration not stated),–,20.6 µM (active)
CS(=O)(=O)N1CCC2(CC1)CN(Cc1ccccc1)C2,-3.76%,–
Cc1ccc(C(=O)Oc2coc(CSc3nnc(NC(=O)c4cccs4)s3)cc2=O)cc1C,-13.4%,–
CSc1ccc(C(=O)C2CCCN(C(=O)c3ccc(C)nc3)C2)cc1 (configuration not stated),–,20.6 µM (active)
CC(C)c1c(C(=O)N/N=C/c2ccc(-c3ccccc3)cc2)nnn1-c1nonc1N,4.68%,–
COc1ccc(C(=O)NC(=S)Nc2ccccc2N2CCN(S(C)(=O)=O)CC2)cc1OC,–,12.6 µM (active)
Cc1ccc(CCNC(=O)c2ccc(CS(=O)(=O)Cc3cccc(C)c3)o2)cc1,–,23.1 µM (active)
COc1ccc(OCCC(=O)c2ccc(OC)cc2)cc1,–,2.59 µM (active)
O=C(Nc1cccc(F)c1)N1CCC2(CC1)CCN(S(=O)(=O)c1ccccc1)CC2,-27.3%,–
O=C1NC(c2ccccc2)CCC1(Cl)Cl (configuration not stated),3.71%,–
CC(C)(C)CN1CCNC(=O)C1CC(=O)NC1Cc2ccccc2C1 (configuration not stated),1.17%,–
COc1cc2nc(CN(C)Cc3ccc(F)cc3)[nH]c(=O)c2cc1OC,-27.7%,–
COC(=O)c1ccc(NC(=O)c2cc(S(=O)(=O)N3CCC(C)CC3)cn2C)cc1,2.23%,–
O=C(COc1ccccc1Cl)N1CCCCCCC1,-1.73%,–
NC(=O)COc1ccc(NC(=O)c2ccccc2-c2ccccc2)cc1,-9.37%,–
CC[C@]12c3[nH]c4ccc(OC)cc4c3CCN1C(=O)C(CC(=O)NCc1ccco1)C[C@@H]2C(=O)N1CCN(C(=O)C2CC2)CC1 (some centres not stated),-10%,–

SMILES,"activity change, negative = growth inhibition",Potency
COc1ccc(NC(C)=O)cc1NC(=O)CN1CCN(C2c3ccccc3-c3ccccc32)CC1,-11.4%,–
O=C(N/C(=C\c1ccc(O)cc1)C(=O)N1CCCCC1)c1ccccc1,-0.525%,–
Cc1nn(C(=O)c2ccoc2C)c(N)c1-c1ccccc1,-9.59%,–
CCN(CC)S(=O)(=O)c1cccc(-c2n[nH]c(=S)n2/N=C/c2ccc(C(=O)OC)cc2)c1,-16.5%,–
CCOc1ccc(N(CC(=O)NC2CCCCCC2)S(=O)(=O)c2c(C)[nH]c(=O)[nH]c2=O)cc1,10.3%,–
CCOc1cccc(-n2nnnc2-c2ccc(OC)cc2)c1,–,2.91 µM (active)
CC(=O)c1cccc(-c2cnc3c(NC=O)cc(-c4ccc(N(C)C)cc4)cn23)c1,–,7.31 µM (active)
COc1cc(NC(=O)c2ccc(CNc3c(N4CCCC4)c(=O)c3=O)cc2)cc(OC)c1OC,1.21%,–
Cc1cccc(NC(=O)c2nc(S(=O)(=O)Cc3ccccc3)ncc2Cl)c1,–,0.92 µM (active)
CCCc1nc2c(c(=O)c3ccccc3n2C)c(=O)n1C1CCCCCC1,–,18.4 µM (active)
C=CCN1C(=O)C2(OCCCO2)c2cccc(Cl)c21,-7.94%,–
CC(C)CN1CCC1(C)C(=O)Nc1ccc(OC(F)F)cc1 (configuration not stated),0.933%,–
O=C(COC(=O)c1ccc(S(=O)(=O)N2CCCCCC2)cc1)Nc1ccccc1C(F)(F)F,4.84%,–
CCN1C(=O)[C@H]2[C@@H](c3ccc(-c4ccc(OC)cc4)cc3)N[C@@](Cc3ccccc3)(C(=O)OC)[C@H]2C1=O,–,18.4 µM (active)
CC(C)(C)c1ccc(C(=O)N2CCN(CCNC(=O)C(=O)Nc3ccc(F)cc3)CC2)cc1,–,16.4 µM (active)
Cc1oc2c(c1C(=O)N1CCOCC1)C(=O)c1ccccc1C2=O,–,2.59 µM (active)
COc1ccc(-c2nc3cc(C)ccn3c2NC2CCCCC2)cc1SC1CCCCC1,–,29.6 µM (active)
CCOc1ccc(NC(=O)CN(C)C(=O)c2c(C)noc2C)cc1OCC,1.04%,–
Cc1ccc(NC(=O)Cn2cccc2C2=NC(c3ccccc3)CO2)c(C)c1 (configuration not stated),-25.7%,–
